High-throughput results as filed in PubChem BioAssay.
TcdB GH inh: TcdB glycohydrolase inhibition. P18177. TcdB glycohydrolase enzymatic assay, plate reader. inhibition, % at 9.99 µM. 350,000 tested, 0.24% active. AID 652162; in the data active = inhibition above about 10%
Sa ugtP lethal: compounds lethal to S. aureus RN4220 ugtP deletion mutant. OD600 growth, 16 h. growth inhibition, % (concentration not given with the values). 330,000 tested, 0.54% active. AID 1259309; in the data active = growth inhibition above about 68%;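 also: plate controls were untreated wells for no effect and antibiotic for full effect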
Mtb hypoxia inh: inhibitors of hypoxia-regulated fluorescent reporter in Mycobacterium tuberculosis; M. tuberculosis hypoxia-regulated fluorescent reporter, fluorescence; fluorescence inhibition, % (concentration not given with the values); 300,000 tested, 0.1% active; AID 1159583; in the data active = fluorescence inhibition mostly above about 23%, no sharp cut-off; inactive = mostly below about 17%
MazEF act: MazEF (E. coli) toxin RNase activation. P0AE70. FAM/BHQ RNA-DNA oligo cleavage fluorescence, 5 h. activation, % at 20 µM. 350,000 tested, 0.32% active; in the data active = activation above about 50%
RN4220 kill: kills Staphylococcus aureus RN4220; S. aureus RN4220 growth, OD600, 16 h; 330,000 tested, 0.33% active; AID 1259311; inhibition, % (test concentration not listed); in the data active = inhibition above about 85%;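 also: plate controls were untreated cells for no effect and reference antibiotic for full effect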
PfHsp40 yeast: restores yeast growth despite PfHsp40 toxicity; AID 504582; 340,000 tested, 0.68% active; growth rescue, % at 12.5 µM; S. cerevisiae expressing PfHsp40, growth rescue, ATP luminescence; in the data active = growth rescue above about 28%, passing the limit was not always enough;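 also: yeast W303a lacking pdr1 and pdr3 grown in galactose medium; growth measured after three days at 30 °C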
An asterisk follows results filed as active; u = inconclusive; x = not tested or not shown; + = active, no number; ! = repeats disagree. Sampled rows, rich in hits. Any-hit rate of the full collection: about 1.3%.

SMILES	TcdB GH inh	Sa ugtP lethal	Mtb hypoxia inh	MazEF act	RN4220 kill	PfHsp40 yeast
O=C1c2ccccc2-n2c1nc1ccccc1c2=O	1	54	x	3	54	58*
O=C([O-])c1ccccc1-[n+]1c(-c2ccccc2)cc(-c2ccccc2)cc1-c1ccccc1	1	98*	12	17	98*	1
C=CCOC(=O)C1=CC(c2ccc(Br)cc2)C(CCCO)C(OCC)O1 (configuration not stated)	x	4	4	x	7	x
COC(=O)c1c(NC(=O)c2nc3ccccc3s2)sc2c1CC(C)(C)NC2(C)C	1	6	4	53*	0	1
Cc1ccc(CN2C(=O)CCC2C(=O)NCc2ccc(F)cc2)cc1 (configuration not stated)	x	0	8	1	4	63*
Cn1c2ccccc2c(=O)c2ccc(NCCc3cccs3)cc21	1	29	38*	-12	15	u
N=c1c2c(n(Cc3ccc(Cl)c(Cl)c3)c3c1CCC3)CCCC2	x	99*	x	13	91*	-2
C[C@H]1CN([C@@H](C)CO)C(=O)c2cc(Br)cnc2O[C@@H]1CN(C)C(=O)C1CCCCC1	1	x	x	x	x	x
O=C(NCCCSc1ccccc1)c1cc(Br)ccc1O	0	81	8	3	83*	196*
Cc1cc(C)nc(/N=C(\N)Nc2ccccc2-c2ccccc2)n1	10*	x	x	15	x	1
C#CCOCCOCCOCCNc1nc(OC)nc(N2CCN(C(=O)C(CCC(=O)O)n3cc(C(N)CO)nn3)CC2)n1 (configuration not stated)	x	-2	9	x	6	x
O=c1c2ccccc2nc(/C=C/c2ccccc2O)n1-c1ccccc1O	2	x	x	x	x	0
COc1ccc2c(c1)C(C)=CC(C)(C)N2S(=O)(=O)c1ccc(Br)cc1	0	86*	20	1	-2	22
O=c1c2ccccc2oc2cc(-c3ccc4[nH]ccc4c3)ccc12	1	88*	11	-11	88*	11
CC(=O)N1CCN(c2ccc(N=Cc3c(O)n(Cc4ccccc4)c(=O)[nH]c3=O)cc2)CC1	x	-5	5	77*	-11	-2
O=C(O)c1cccnc1Sc1ccccc1Cl	0	6	6	-8	4	0
O=C(CSc1ccc(-c2ccccn2)nn1)NCc1ccc(Cl)cc1	1	4	11	3	3	331*
O=[N+]([O-])c1ccc(-c2cnc(SCc3ccccc3Cl)[nH]2)cc1	x	-10	11	13	6	149*
N#Cc1ccc(Sc2ccccn2)c([N+](=O)[O-])c1	3	2	16	14	4	2
COc1ccc(N(CC(=O)NC2CCCCC2)S(=O)(=O)c2cccs2)cc1	1	7	8	3	4	-1
O=C(Nc1ccc2c(c1)OCCO2)c1cccc(Cl)c1	4	4	10	-2	3	5
N/C(=N\OC(=O)c1ccc(Cl)cc1)c1ccc(Cl)cc1	x	-13	x	6	-1	0
O=c1[nH]c(=O)n(C2CC(O)C(CO)O2)cc1F (configuration not stated)	x	99*	0	x	99*	x
O=C(Nc1ccc(Cl)c(Cl)c1)c1cccc(S(=O)(=O)NCc2cccnc2)c1	x	90	2	4	100*	1
Cc1cc(C)c2c(N)c(C(=O)c3ccc(Br)cc3)oc2n1	1	81	-1	9	93*	5
SMILES	TcdB GH inh	Sa ugtP lethal	Mtb hypoxia inh	MazEF act	RN4220 kill	PfHsp40 yeast
COC(=O)C1=C(c2ccc(C(C)=O)cc2)CC2CCC1N2C(=O)NCCNC(C)=O (configuration not stated)	x	-1	2	x	4	x
CN(CC(=O)Nc1ccc(F)cc1)C(=O)COC(=O)CNC(=O)c1sc2ccccc2c1Cl	1	x	x	70*	x	0
CCCNC(=O)N1CC2(CCN(Cc3ccccn3)CC2)c2c(n(C)c3cc(OC)ccc23)[C@H]1CO	0	x	x	x	x	x
O=C(Nc1ccccc1F)N1C[C@@H]2N[C@H](C1)C2c1ccc(-c2cccc(F)c2)cc1 (some centres not stated)	24*!	x	x	x	x	x
C[C@H](CO)N1C[C@H](C)[C@@H](CN(C)C(=O)c2ccc(F)cc2)Oc2ncc(C#CCN(C)C)cc2C1=O	0	x	x	x	x	x
CC(C)N1CCN(Cc2cccc3c2OCO3)CC1CCO (configuration not stated)	-1	-2	0	6	3	-2
Cc1cc(C(=O)NNC(=S)NC(=O)/C=C/c2ccccc2Cl)n[nH]1	0	-27	1	-9	7	56*
COc1ccccc1N1C(=O)S/C(=C\c2cc(C)n(C)c2C)C1=O	2	8	9	+	1	0
